Assay [1] in a line: qHTS assay for small molecules that induce genotoxicity in human embryonic kidney cells expressing luciferase-tagged ATAD5 (AID 651632). Note: nearly all actives have a fitted effect of over 15% in size. The note with it: HEK293T ATAD5-luciferase induction, 16 h; series mostly up to 83.3 µM. An outline of the steps: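 A rise in luciferase signal from ATAD5-tagged HEK293T cells marks genetic stress. Cells were exposed to compounds for 16 hr at 37C, 5% CO2, then luciferase was quantified after a 30 min room-temperature incubation with Amplite.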
Background: qHTS replaces the single test concentration by a dilution series.

Assay [2] in a line: qHTS assay for small molecules that induce genotoxicity in human embryonic kidney cells expressing luciferase-tagged ATAD5 - cell viability (AID 651634; calls by dose curve; note: nearly all actives have a fitted effect of over 25% in size). Conditions: HEK293T ATAD5-luc cells viability, CellTiter-Fluor, 15.5 h; series mostly up to 83.3 µM. Put shortly: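 Cytotoxicity counter-readout: after 15.5 hr compound treatment at 37C, live-cell protease activity in ATAD5-luciferase HEK293T cells measured by CellTiter-Fluor fluorescence, 30 min development at 37C.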

Assay [3] is described as follows: qHTS assay to test for compound auto fluorescence at 590 nm (red) in HepG2 cells (AID 720674). The note with it: HepG2 autofluorescence, red 540/590 nm, 1 h; series mostly up to 91.3 µM. Put shortly: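 Intrinsic compound fluorescence in the red window (Ex/Em 540/590 nm) is measured in attached HepG2 cells exposed for 1 hr, DMSO vehicle as baseline, benchmarked to Rose Bengal sodium.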

Assay [4] in a line: qHTS assay to test for compound auto fluorescence at 535 nm (green) in HepG2 cells (AID 720675). The note with it: green autofluorescence 485/535 nm, 1 h; series mostly up to 91.3 µM.
Assay [5] in a line: qHTS assay to test for compound auto fluorescence at 590 nm (red) in HEK293 cells (AID 720679). Conditions: red autofluorescence 540/590 nm; series mostly up to 91.3 µM. An outline of the steps: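 Autofluorescence equivalency to Rose Bengal sodium, 540/590nm, in HEK293 cells exposed overnight to 23 nL compound per well.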
Assay [6] can be described thus: qHTS assay to test for compound auto fluorescence at 535 nm (green) in HEK293 cells (AID 720680). The note with it: green autofluorescence 485/535 nm; series mostly up to 91.3 µM.
The nature of assay [7]: qHTS assay to test for compound auto fluorescence at 460 nm (blue) in HEK293 cell free culture (AID 720681). The note with it: cell-free medium, autofluorescence 405/460 nm (blue); series mostly up to 91.3 µM. Put shortly:
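Test compounds were pinned into cell-free culture medium (DMEM with 10% FBS) and fluorescence was read directly at Ex/Em 405/460 nm. Signals were expressed as fluorescence equivalents of triamterene, with DMSO vehicle as control.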

Assay [8] is described as follows: qHTS assay to test for compound auto fluorescence at 535 nm (green) in HEK293 cell free culture (AID 720682). The note with it: cell-free medium, green autofluorescence 485/535 nm, stronger effect = higher value; series mostly up to 91.3 µM. Put shortly: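 Intrinsic compound fluorescence is measured in culture medium containing 10% FBS, with excitation at 485 nm and detection at 535 nm, referenced to fluorescein.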

Assay [9] is described as follows: qHTS assay to test for compound auto fluorescence at 590 nm (red) in HEK293 cell free culture (AID 720683). The note with it: cell-free medium autofluorescence, Ex540/Em590 red; series mostly up to 91.3 µM. An outline of the steps: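 Tox21 10K library compounds were pinned into cell-free DMEM with 10% FBS and fluorescence was read at excitation 540 nm. Activity is expressed as Rose Bengal sodium equivalency.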

Assay [10] is described as follows: qHTS assay to test for compound auto fluorescence at 460 nm (blue) in HepG2 cell free culture (AID 720685). The note with it: Cell-free culture medium, blue autofluorescence 405/460 nm; series mostly up to 91.3 µM. An outline of the steps: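 Cell-free plates of MEM plus 10% FBS received 23 nL compound or DMSO vehicle; blue-channel (405/460 nm) intensity scored against triamterene as reference fluorophore.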

Assay [11] can be described thus: qHTS assay to test for compound auto fluorescence at 535 nm (green) in HepG2 cell free culture (AID 720686). Conditions: Cell-free medium, green autofluorescence 485/535 nm; series mostly up to 91.3 µM.
Assay [12] can be described thus: qHTS assay to test for compound auto fluorescence at 460 nm (blue) in HepG2 cells (AID 720687). Conditions: autofluorescence 405/460 nm, 1 h; series mostly up to 91.3 µM. Put shortly: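 Cells (2,000/well in MEM with 10% FBS) attached overnight at 37 C, then were exposed to compound or DMSO for 1 hr at 37 C, 5% CO2. Fluorescence read at Ex/Em 405/460 nm, expressed as triamterene-equivalent signal.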

A short description of assay [13]: qHTS assay for small molecule disruptors of the mitochondrial membrane potential (AID 720635). Note: potency is the fitted concentration of half-maximal effect. Conditions: HepG2 mitochondrial membrane potential, Mito-MPS dye ratio; series mostly up to 83.2 µM. Put shortly: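 HepG2 cells (2,000/well) attached overnight at 37C, then took compound for 1 hr at 37C, 5% CO2. Mito-MPS dye was added for 30 min; fluorescence was read at 490/535 nm (monomers) and 540/590 nm (aggregates).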

A short description of assay [14]: qHTS assay to test for compound auto fluorescence at 460 nm (blue) in HEK293 cells (AID 720678). Conditions: blue autofluorescence 405/460 nm; series mostly up to 91.3 µM. Put shortly:
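Auto fluorescence in the blue band was quantified as triamterene equivalency. HEK293 cells were seeded at 2,000/well, dosed after a 4-5 hr attachment, and kept overnight at 37C before the 405/460 nm reading.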

Assay [15] in a line: qHTS assay to test for compound auto fluorescence at 590 nm (red) in HepG2 cell free culture (AID 720684). Conditions: cell-free medium autofluorescence, red 540/590 nm; series mostly up to 91.3 µM. An outline of the steps: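 Ex 540 / Em 590 nm read of compound in cell-free MEM (10% FBS). Rose Bengal sodium reference.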
Assay [16] deals with Glucocorticoid receptor (Homo sapiens) (UniProt P04150). The experiment in a line: qHTS assay to identify small molecule agonists of the glucocorticoid receptor (GR) signaling pathway (AID 720691; active = well fitted activation curve with a large enough effect in the signal ratio in the repeat runs, not every such curve was filed as active; the % refers to the signal ratio). Conditions: GR-bla HeLa, beta-lactamase reporter ratio, 18 h; activation: at 62.4 µM (top of the series). Put shortly:
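Agonist-mode qHTS in HeLa cells stably expressing a glucocorticoid-response-element beta-lactamase reporter. Fluorescence intensity read with FRET substrate (2 h, room temperature) after 18 h compound treatment at 37 C.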

Assay [17] in a line: qHTS assay for small molecule disruptors of the mitochondrial membrane potential - cell viability (AID 720634; calls by dose curve;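 note: human HepG2 liver cancer cells; nearly all actives have a fitted effect of over 20% in size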). The note with it: HepG2 viability, ATP luminescence (CellTiter-Glo), 1 h; series mostly up to 83.2 µM. An outline of the steps:
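Cytotoxicity was quantified from ATP content by CellTiter-Glo luminescence in the same wells as the MMP dye read-out. HepG2 (2,000 cells/well) were plated overnight and exposed to compounds for 1 hr at 37 C.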

A short description of assay [18]: qHTS assay for small molecule agonists of the p53 signaling pathway - cell viability (AID 651633; calls by dose curve;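 note: p53RE-bla HCT reporter cells with a stable beta-lactamase p53 reporter; nearly all actives have a fitted effect of over 30% in size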). Conditions: p53RE-bla HCT-116 viability, ATP luminescence, 16 h; series mostly up to 83.3 µM. An outline of the steps:
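p53RE-bla cells, seeded at 4,000 per well and rested 5 h at 37 C/5% CO2, received compounds in DMSO for 16 h at 37 C. CellTiter-Glo was then added, and luminescence was read after 30 min at room temperature to gauge cytotoxicity.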

Assay [19] addresses Glucocorticoid receptor (Homo sapiens) (UniProt P04150). The experiment in a line: qHTS assay to identify small molecule antagonists of the glucocorticoid receptor (GR) signaling pathway (AID 720692; active = well fitted inhibition curve with a large enough effect in the signal ratio in the repeat runs, not every such curve was filed as active; the % refers to the signal ratio). Conditions: GR-bla HeLa, beta-lactamase FRET ratio, dexamethasone-stimulated, 18 h; series mostly up to 58.5 µM. Put shortly:
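Inhibition of dexamethasone-driven (5 nM final) beta-lactamase expression was measured in GRE-reporter HeLa cells over 18 h at 37C. Fluorescence was read after 2 h with the B/G FRET substrate at room temperature.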

Inconclusive results are not listed. The source made the active and inactive calls. Unless noted, calls come from the whole dose curve; as a rule, active = well fitted curve in the direction sought with a large enough effect in the repeat runs; inconclusive = weak or mixed curves; inactive = no such curve, though single readings can be large; an effect the other way counts as inactive or inconclusive.

Sequence of Glucocorticoid receptor (Homo sapiens) (P04150 whole entry, looked up): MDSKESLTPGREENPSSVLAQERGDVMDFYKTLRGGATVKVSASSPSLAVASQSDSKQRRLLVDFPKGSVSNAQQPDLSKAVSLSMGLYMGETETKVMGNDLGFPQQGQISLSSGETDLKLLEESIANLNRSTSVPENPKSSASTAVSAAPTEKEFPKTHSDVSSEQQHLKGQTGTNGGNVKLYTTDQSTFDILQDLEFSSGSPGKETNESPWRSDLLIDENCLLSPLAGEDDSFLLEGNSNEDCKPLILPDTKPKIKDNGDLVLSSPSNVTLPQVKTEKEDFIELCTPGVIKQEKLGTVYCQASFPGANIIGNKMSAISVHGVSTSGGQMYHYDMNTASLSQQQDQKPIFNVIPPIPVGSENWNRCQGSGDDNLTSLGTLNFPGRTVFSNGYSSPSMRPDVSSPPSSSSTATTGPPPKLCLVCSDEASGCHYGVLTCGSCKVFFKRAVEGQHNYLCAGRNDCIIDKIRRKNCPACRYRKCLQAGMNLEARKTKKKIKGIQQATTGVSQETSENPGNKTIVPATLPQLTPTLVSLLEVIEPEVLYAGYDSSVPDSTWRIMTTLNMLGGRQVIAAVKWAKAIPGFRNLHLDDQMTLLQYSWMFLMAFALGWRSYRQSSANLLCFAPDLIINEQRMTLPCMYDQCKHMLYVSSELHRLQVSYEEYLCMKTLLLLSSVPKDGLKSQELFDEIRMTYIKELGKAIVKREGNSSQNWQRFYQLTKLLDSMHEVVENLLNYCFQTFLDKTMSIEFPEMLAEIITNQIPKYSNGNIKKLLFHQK

Take `Oc1cc(Cl)c(Cl)c(Cl)c1Cl`: the Potency result in assay [1], in assay [2], in [4], in [7], in assay [10] and in [11] was “inactive” throughout. Also, in assay [12], the Potency entry was “inactive”. The compound was called inactive in assay [3], in [5], in assay [6], in assay [8] and in assay [9].

Take `Clc1ccc(C(Cl)(Cl)Cl)cc1Cl`: the Potency entry in assay [1], in assay [4], in [14], in [7], in assay [10] and in assay [11] was “inactive” each time. Further, in assay [12], the Potency result was “inactive”. Further, the Potency in assay [13] was 59.8 µM (active). Moreover, the outcome in [3], in assay [5], in assay [6] and in assay [8] was inactive.

Take `O=[N+]([O-])[O-].[Tl+]`: the compound was called inactive in assay [3], in assay [5], in assay [6] and in [15]. In addition, the Potency entry in assay [4], in assay [7], in assay [10], in assay [11], in assay [12] and in assay [16] was “inactive” throughout.

Consider `O.O.O.O.O.O.O=S(=O)([O-])[O-].[Ni+2]`, for which the Potency result in assay [2], in assay [17], in assay [4], in [14], in [7] and in assay [10] was “inactive” in each case. Also, the Potency entry in [11] and in assay [12] was “inactive” each time. Also, the call in assay [3], in [5], in assay [6] and in [15] was inactive.

On to `CCCCn1cc[n+](C)c1.[Cl][Fe-]([Cl])([Cl])[Cl]`, for which the Potency result in [2], in [13], in assay [4], in assay [14], in [7] and in assay [10] was “inactive” throughout. The Potency result in assay [11] and in assay [12] was “inactive” in each case. The compound was called inactive in assay [6], in assay [9] and in assay [15].

Regarding `O=[N+]([O-])c1ccc(CCl)cc1`, the Potency result in assay [18], in [2], in [17], in [13], in assay [4] and in [14] was “inactive” in each case. For the same compound, the Potency result in assay [7], in [10], in [11], in assay [12] and in assay [19] was “inactive” throughout. Also, the outcome in assay [3], in assay [6], in assay [9] and in assay [15] was inactive.

Take `[Cl-].[Cl-].[Sn+2]`: the Potency entry in assay [2], in assay [4], in [14], in [7], in [10] and in assay [11] was “inactive” each time. The Potency result in assay [12] was “inactive”. In addition, the call in [5], in [6], in assay [8], in [9] and in assay [15] was inactive.

In the case of `CCO/N=C(\CC)C1=C(O)CC(c2c(C)cc(C)cc2C)CC1=O` (stereo not given), the Potency entry in assay [18], in [2], in assay [17], in assay [4], in assay [14] and in assay [7] was “inactive” each time. The Potency entry in [10], in assay [11], in assay [12] and in assay [19] was “inactive” in each case. Also, the Potency in assay [13] was 12.2 µM (active). For the same compound, the result in [3], in [6], in assay [8] and in [15] was inactive.

Consider `CC(=O)[O-].CC(=O)[O-].[Co+2]`, for which the Potency entry in assay [18], in assay [2], in [4], in assay [14], in assay [7] and in [10] was “inactive” in each case. For the same compound, the Potency entry in assay [11] and in assay [12] was “inactive” in each case. Also, the result in assay [3], in [5], in [6], in [9] and in assay [15] was inactive.

On to `O.O.O.O.O.O.O.O=S(=O)([O-])[O-].[Co+2]`, for which the Potency entry in assay [17], in assay [4], in assay [14], in assay [7], in assay [10] and in assay [11] was “inactive” in each case. Besides, the Potency entry in [12] is “inactive”. Moreover, the compound was called inactive in [3], in assay [5], in assay [6], in [8], in assay [9] and in assay [15].

Consider `c1ccc(Nc2ccc(Nc3ccccc3)cc2)cc1`, for which the Potency result in [1], in assay [2], in [4], in assay [14], in assay [7] and in [10] was “inactive” throughout. Also, the Potency entry in [11], in assay [12] and in [16] was “inactive” in each case. Moreover, in assay [13], the Potency is 8.6 µM (active). The compound was classed as inactive in assay [5], in [6], in [8], in assay [9] and in assay [15].
